Most compounds without a hit are left out; they make up all but 5.4% or so of the library.
Six1-Eya2 blk = qHTS Assay for Inhibitors of the Six1/Eya2 Interaction. 360,000 compounds, 0.56% hits. AlphaScreen GST-Six1/His-Eya2 binding, biochemical; hits give low values. activity change, % (test concentration not listed); in the data active = activity change below about -65%; inconclusive = mostly about -30% to -63%; note: % is set by controls: 0 for no effect and ±100 for the full control effect
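GST-Six1 + His-Eya2 (5X stock: 250/500 nM); Tris pH 8.0, 300 mM NaCl, 0.05% BSA, 0.02% Tween 20; GSH donor/Ni acceptor beads; 1 h 37 °C dark; AlphaScreen readout.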
CtBP-E1A inh = qHTS Assay for Inhibitors of the CtBP/E1A Interaction. CtBP / adenovirus E1A interaction (AlphaScreen). AlphaScreen GST-E1A/His-CtBP binding, 1536-well; hits give low values. 340,000 compounds, 0.49% hits. activity change, % (concentration not given with the values); in the data active = activity change below about -65%; inconclusive = mostly about -30% to -63%; note: % is set by controls: 0 for no effect and ±100 for the full control effect
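In 5 uL wells, 23 nL compound meets equimolar GST-E1A and His-CtBP (5X stock 125 nM each) for 2 h, 37 °C. Beads (5X, 50 ug/mL) then 1 h, 37 °C, dark.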
p53 reactivation = qHTS assay for re-activators of p53 using a Luc reporter. 320,000 compounds, 0.063% hits. H1299 p53-A138V BP100-luciferase reporter, luminescence, 24 h. Potency, µM (series often up to 92.2 µM), for the others: top-dose activity change, positive = activation, hits mostly activators. AID 504706, 2011; note: potency is the fitted concentration of half-maximal effect; % of control where 0% means no effect; nearly all actives have a fitted effect of over 45% in size
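H1299 (p53-null), stable ts p53-A138V + BP100-Luc; 1000 cells/well, Opti-MEM/10% FBS; cpd 4 pt, 1:5; 24 h, 37 deg C, 5% CO2; detection reagent 10 min RT; luminescence.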
Gal4-VP16 FLuc = VP16 counterscreen qHTS for inhibitors of ROR gamma transcriptional activity | Drosophila S2 Gal4-VP16 UAS-luciferase, luminescence, 20 h | Potency, µM (titrated, usually from 53.6 µM), inactives show at the highest dose activity, negative = inhibition, hits mostly inhibitors | 310,000 compounds, 3.5% hits | AID 2546, 2010;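 note: Gal4-VP16 expression switched on by copper sulfate through the metallothionein promoter; potency is the fitted concentration of half-maximal effect; % is set by controls: 0 for no effect and ±100 for the full control effect; nearly all actives have a fitted effect of over 50% in size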
RORg inh = qHTS for inhibitors of ROR gamma transcriptional activity | Nuclear receptor ROR-gamma (Mus musculus), P51450 | Drosophila S2 Gal4-RORgamma UAS-luciferase reporter, 20 h | 310,000 compounds, 5.4% hits | Potency, µM (titrated, usually from 53.6 µM), for the others: top-dose activity change, negative = inhibition, hits mostly inhibitors | AID 2551, 2010; note: potency is the fitted concentration of half-maximal effect; % is set by controls: 0 for no effect and ±100 for the full control effect; nearly all actives have a fitted effect of over 60% in size
Target sequence (P51450 whole entry, looked up, the tested form may be a part): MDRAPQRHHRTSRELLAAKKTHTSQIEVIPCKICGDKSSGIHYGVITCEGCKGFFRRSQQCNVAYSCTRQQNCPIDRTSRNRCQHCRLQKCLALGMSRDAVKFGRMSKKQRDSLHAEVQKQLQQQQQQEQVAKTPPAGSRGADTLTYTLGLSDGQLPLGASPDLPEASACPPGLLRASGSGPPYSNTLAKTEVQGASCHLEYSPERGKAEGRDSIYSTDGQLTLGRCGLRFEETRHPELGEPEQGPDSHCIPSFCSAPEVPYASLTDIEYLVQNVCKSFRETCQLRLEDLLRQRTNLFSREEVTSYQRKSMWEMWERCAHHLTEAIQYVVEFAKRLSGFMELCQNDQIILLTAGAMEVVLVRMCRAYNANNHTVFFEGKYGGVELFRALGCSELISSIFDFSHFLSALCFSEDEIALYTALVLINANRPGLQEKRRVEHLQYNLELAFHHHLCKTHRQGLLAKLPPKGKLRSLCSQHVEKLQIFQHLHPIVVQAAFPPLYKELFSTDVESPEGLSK
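Luminescence from a UAS-regulated Photinus luciferase reporter in stably transfected Drosophila Schneider cells is measured; decreased signal marks ROR gamma inhibition. Fusion expression is induced by 700 uM copper sulfate for 20 hr.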
* marks the source's active call; other numbers are inactive results; ? = inconclusive; . = not tested or not shown; [ ] = dose if it differs, or a comment. Unless noted, calls come from the whole dose curve; as a rule, active = well fitted curve in the direction sought with a large enough effect; inconclusive = small, poorly fitted or top-dose-only effect, or another doubt; inactive = no such curve, though single readings can be large; an effect the other way counts as inactive or inconclusive.

SMILES | Six1-Eya2 blk | CtBP-E1A inh | p53 reactivation | Gal4-VP16 FLuc | RORg inh
O=C1N/C(=N\N=C\c2cccnc2)SC1Cc1ccc(SC(F)F)cc1 (configuration not stated) | -1.1 | 7.7 | ? | 0.708µM* | 0.501µM*
CCOc1ccc(-c2c(C(=O)N/N=C/c3c[nH]c4ccccc34)nnn2-c2nonc2N)cc1 | -4.1 | -17.8 | -3.1% | 3.16µM* | ?
CN(C)c1ccc(/C=N/NC(=O)c2ccc3c(c2)OCO3)cc1 | -4.8 | -1.7 | 20.0% | 3.0% | ?
O=C(C[C@@H]1C/C=C\C[C@H](Cc2ccc(F)cc2)C(=O)OCCNC1=O)NCCO | -1.8 | 3.8 | -2.0% | . | .
Cc1ccc(CNC(=O)CS(=O)Cc2nc(-c3ccccc3C)oc2C)cc1 (configuration not stated) | -5.9 | -0.7 | -3.7% | 8.3% | 11.2µM*
Cc1ccc(SCCNC(=S)Nc2ccccc2)cc1 | -9.3 | -1.2 | . | 1µM* | 0.794µM*
Nn1cnnc1SC1CCCCC1NS(=O)(=O)c1ccccc1 (configuration not stated) | 16.2 | -4.2 | 29.7% | 8.91µM* | -16.3%
COc1ccc(S(=O)(=O)NC2CC(=O)N(c3ccc4c(c3)OCCO4)C2)cc1 (configuration not stated) | 0.1 | 1.6 | -2.6% | . | .
CC(C)(C)c1ccc(C(=O)NCCOc2ccccc2F)cc1 | 5.8 | 11.2 | 1.0% | 6.31µM* | 7.08µM*
CC(C)(C)C(=O)N1CCN(c2ccc(NC(=O)c3ccc([N+](=O)[O-])o3)cc2)CC1 | -6.5 | -4.2 | -9.7% | 14.1µM* | ?
O=c1[nH][nH]c2c(N=Cc3ccccc3O)ccc(F)c12 | ? | -90.8* | -3.3% | -14.3% | -27.1%
O=C(NC1CCCCC1)C(c1ccncc1)N(Cc1ccccc1)C(=O)c1ccc(-c2ccccc2)[nH]1 (configuration not stated) | -25.8 | ? | -2.6% | -13.2% | 38.8%
O=C(Nc1ccc(N2CCN(C(=O)c3ccccc3F)CC2)cc1)c1ncn[nH]1 | -71.7* | ? | -2.3% | -13.0% | -23.5%
C=CCOc1ccc(C2NC(=S)NC(c3ccccc3)=C2C(C)=O)cc1OC (configuration not stated) | 2.4 | -2.2 | -2.5% | -3.7% | 14.1µM*
C/C(CCC(=O)OC[C@@H]1O[C@H](C#Cc2ccccc2)C=C[C@@H]1Oc1ccc(C)cc1)=N/O[C@@H](C)CN1CCCCc2nc(C)c(C)cc21 | . | . | . | 4.5%[10 µM] | 0.3%[10 µM]
Nc1nc2n(n1)C(c1cccs1)CC(c1ccccc1)N2 (configuration not stated) | -2.1 | -8.9 | 2.6% | -18.3% | 12.6µM*
COC(=O)c1ccccc1NC(=S)N1CCN(c2ccc(OC)cc2)CC1 | -2.4 | . | -5.3% | 4.8% | -9.4%
Cc1[nH]n2c(=O)c3c(nc2c1-c1cccc2ccccc12)CCC3 | -6.8 | 3.2 | -1.3% | ? | 12.6µM*
O=C(N/N=C/c1ccco1)c1cc(-c2cccc(Br)c2)nc2ccccc12 | -29.9 | -2.9 | 26.5% | 5.62µM* | 3.16µM*
S=C(NCCc1ccncc1)Nc1ccccc1 | 6.3 | 6.3 | -1.1% | -0.9% | -15.8%
O=C(N/N=C/c1cc(Cl)cc([N+](=O)[O-])c1O)C1CC1 | ? | . | 0.6% | 2µM* | 0.631µM*
CCOC(=O)c1c(NC(=O)CCC(=O)O)sc2c1CC(C)(C)OC2 | -2.8 | 6.7 | 6.3% | 1.1% | ?
N#CC(=C(O)COC(=O)c1ccc2c(c1)OCCO2)c1nc2ccccc2[nH]1 | -29.5 | -25.6 | . | . | .
COC(=O)c1ccc(C(NC(=O)c2cccnc2)NC(=O)c2cccnc2)cc1 | 3.6 | 8.5 | -1.6% | -17.3% | 31.4%
O=C(O)CSC(=S)N1CCCC1 | 2.8 | 7.2 | 0.4% | 4.3% | 9.6%
SMILES | Six1-Eya2 blk | CtBP-E1A inh | p53 reactivation | Gal4-VP16 FLuc | RORg inh
Cc1ccccc1Nc1oc(-c2ccccc2)nc1-c1cccc2ccccc12 | . | . | . | 2.4% | 4.1%
CC1(C)CC(=O)C/C(=N/Nc2nc3ccccc3s2)C1 | -12.1 | 1.8 | 3.5% | 22.8% | 8.91µM*
CC(C)(C)c1ccc(C(=O)Nc2cccc3c(=O)[nH][nH]c(=O)c23)cc1 | 21.6 | 5.7 | ? | 3.55µM* | ?
CC(=O)C1=CCC(c2ccc(C)o2)N(S(=O)(=O)c2ccc(C)cc2)C1 (configuration not stated) | -12.2 | -6.7 | . | . | .
CC(=O)NC(C)c1cc(Cl)c2cccnc2c1O (configuration not stated) | . | . | 9.6% | . | .
CCCc1nc2nc(C)c(NS(=O)(=O)c3ccc(Cl)cc3)c(=O)n2[nH]1 | 1.3 | 1.8 | -2.2% | 4.6% | 8.9%
C/C(=N/NC(=O)c1ccc(O)cc1)c1cccc([N+](=O)[O-])c1 | 3.6 | 0.0 | 24.7% | 12.6µM* | 3.16µM*
O=C(CCCN1C(=O)c2cccc3cccc(c23)C1=O)N1CCc2ccccc2C1 | -8.4 | -15.7 | -8.3% | 4.3% | 27.6%
O=C(Nc1ccccc1)c1ccc(S(=O)(=O)N2CCC(C(=O)O)CC2)cc1 | -7.1 | 8.7 | -1.5% | 7.8% | -34.9%
Cc1cc(CNC(=O)COc2ccccc2F)c2ccccc2n1 | 2.0 | 0.1 | -3.5% | ? | 23.2%
CC(C)(C)C(=O)Nc1cc2nn(-c3ccccc3)nc2cc1Cl | 55.6 | 26.5 | -3.6% | 3.55µM* | 0.631µM*
CC(C)(C)OC=O | . | . | . | 8.7% | 5.8%
Nn1c(SC/C=C/c2ccccc2)nnc1-c1ccccn1 | -75.3* | -77.8* | 5.3% | -5.9% | -40.0%
Cc1ccc(-c2nc3ccccc3s2)cc1NC(=S)NC(=O)/C=C/c1ccco1 | ? | -15.3 | ? | 10µM* | 3.98µM*
Cc1ccc2nc(SCC(=O)N/N=C/c3ccco3)cc(C)c2c1 | -26.8 | 1.1 | -0.8% | 7.9% | 41.2%
Cc1nc(Nc2cc(F)ccc2C)c2nnn(Cc3ccccc3)c2n1 | -0.6 | 5.4 | 6.9% | 15.9% | ?
CC(=O)c1c(C)[nH]c(C(=O)Nc2nc(C)cs2)c1C | -13.8 | -1.7 | -10.6% | 10µM* | 4.47µM*
CCOc1ccc(C(=O)NCc2ccc3c(c2)OCO3)cc1 | 28.4 | 39.5 | -29.7% | 1.8% | 5.8%
O=C(O)CSC1CC(=O)N(c2ccc(Br)cc2)C1=O (configuration not stated) | 13.6 | 0.0 | -2.6% | 6.2% | -19.9%
O=C(CSc1nnc(-c2ccccc2)c(-c2ccccc2)n1)N1CCc2ccccc21 | -2.5 | -1.2 | -0.9% | 5.2% | 3.16µM*
CCN(CC)C(=O)COc1ccc(/C(C)=N/Nc2ncc(Cl)cc2Cl)cc1 | 0.3 | -3.3 | 0.6% | ? | 6.31µM*
CC(C)CC(N)c1csc(Nc2ccc(C(=O)NCCO)cc2)n1 (configuration not stated) | -8.1 | -2.1 | . | . | .
CCc1nnc(NC(=O)CN2CCN(c3nc(-c4ccccc4)cs3)CC2)s1 | -10.9 | -10.4 | -6.4% | ? | 11.2µM*
COc1cccc(/C=N/NC(=O)c2cnccn2)c1O | -91.9* | -65.2* | ? | 2.51µM* | 2.24µM*
Cc1cc(-c2c(C)[nH]n(-c3ccc(Cl)cc3)c2=O)n[nH]1 | ? | ? | 19.7% | 0.631µM* | 0.112µM*
O=C(N/N=C/c1ccsc1)c1ccccn1 | -17.8 | -10.7 | 21.3% | 10.6% | -3.9%
